# Compound activity (PubChem BioAssay)
# HCMV antiviral – human cytomegalovirus inhibition; HFF cells, HCMV-luciferase reporter, 72 h; stronger effect = lower value; activity change, negative = inhibition, % at 57.5 µM; actives 4.5% (n = 410,000); AID 1259415; in the data active = activity change below about -60%; inconclusive = no clear call, values can overlap the other calls; inactive = above about -39%
#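 Cell-based, HFFs, 1000 cells/well, 16 h 37C; cpds in DMSO + HCMV-luc, MOI 1 PFU/cell; 72 h 37C; OneGlo luminescence after 5 min RT; norm. to buffer vs Salinomycin 10uM.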
# FMDV antiviral – antivirals against foot and mouth disease virus; FMDV antiviral cell-based qHTS; Potency, µM (top dose mostly 57.9 µM), actives largely listed as inhibitors; actives 1.2% (n = 410,000); calls by dose curve; tested in HEK293T cells; note: read-out not given here; nearly all actives have a fitted effect of over 45% in size
# VACV mCherry inh – vaccinia inhibition (mCherry reporter) | Vaccinia virus mCherry reporter infection, fluorescence | Potency, µM (top dose mostly 36.5 µM), most hits filed as inhibitors | actives 0.63% (n = 310,000) | AID 720579; calls by dose curve; tested in A549 cells; note: nearly all actives have a fitted effect of over 35% in size
# Vaccinia Venus – vaccinia inhibition (Venus reporter); actives 0.46% (n = 330,000); AID 720580; Potency, µM (doses to about 36.5 µM), most hits filed as inhibitors; Vaccinia virus Venus reporter expression, fluorescence; calls by dose curve; tested in A549 cells; note: nearly all actives have a fitted effect of over 30% in size
# Sm TGR inh – inhibitors of Schistosoma mansoni thioredoxin glutathione reductase. purified TGR, DTNB reduction, TNB absorbance 405 nm. actives 3% (n = 360,000). Potency, µM (top dose mostly 114 µM), usual class: inhibitors. Q962Y6; note: nearly all actives have a fitted effect of over 60% in size
#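 TGR 20 nM + NADPH 100 uM (dispensed conc.), cpd preinc 15 min RT; start with NADPH (500 uM addition) then DTNB (15 mM addition). Kinetic TNB absorbance, 405 nm filter. Four-parameter Hill fit across titration.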
# HCV inh – inhibitors of hepatitis C virus infection | actives 3.4% (n = 340,000) | Huh7.5.1 HCVcc-Cre infection, luciferase reporter, 44 h | AID 651820 | Potency, µM (doses to about 41.8 µM), usual class: inhibitors
#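 Infectious HCVcc-Cre (~0.5 moi) was added to cells just after compound, with cells seeded 4 h earlier at 1,000 per well. Luciferase activity after 44 h culture reported infection; substrate was incubated 15 min at room temperature before reading.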
# A number is an active result; i = inactive; ? = inconclusive; nt = no result shown; ! = not active in a repeat; [ ] = dose if it differs, or a comment. The list is not random: actives were taken first. Their share in the collection is about 9.3%. Unless noted, calls come from the whole dose curve; as a rule, active = well fitted curve in the direction sought with a large enough effect; inconclusive = small, poorly fitted or top-dose-only effect, or another doubt; inactive = no such curve, though single readings can be large; an effect the other way counts as inactive or inconclusive.
SMILES,HCMV antiviral,FMDV antiviral,VACV mCherry inh,Vaccinia Venus,Sm TGR inh,HCV inh
CCN(CC)CCCN1C(=O)c2oc3ccccc3c(=O)c2C1c1cccs1 (stereo unspecified),nt,nt,nt,nt,i,i
CN(/N=C/c1ccc(O)cc1O)c1nc(-c2ccccc2)cc(-c2ccccc2)n1,-62,i,?,20µM,i,?
Nc1nc(N)c2cc([N+](=O)[O-])ccc2n1,i,i,?,i,nt,?
Cn1cc(CCCC(=O)NCc2cccc(Br)c2)c2ccccc21,i,i,i,i,i,nt
CC(C)(C)c1ccc(S(=O)(=O)/C=C\C#N)cc1,nt,40µM,nt,nt,nt,nt
O=c1[nH]c2cc3c(cc2cc1CN(Cc1ccccc1)Cc1nnnn1Cc1ccco1)OCCO3,i,i,i,i,8.91µM,?
Cc1cc(C(=O)Cn2nc(C(=O)O)c3ccccc3c2=O)c(C)n1-c1ccc(F)cc1,i,i,i,i,i,i
Cc1[nH]c2ccccc2c1CCN(Cc1cccnc1)C(=S)Nc1cccc(F)c1,i,i,i,i,i,16µM
COc1cc(OC)cc(C(=O)Nc2cccc(-c3ccc4nncn4n3)c2)c1,nt,nt,nt,nt,i,nt
COc1ccc(CCNC(=O)COc2ccc(S(=O)(=O)NCC(C)C)cc2Cl)cc1OC,i,i,i,i,i,i
CCOc1ccccc1CNC(=O)c1c(C)oc2ncnc(N3CCOCC3)c12,?,i,i,i,i,nt
COc1ccc2c(c1)[nH]c1c(N3CCSCC3)ncnc12,?,25.1µM,?,i,i,i
Cc1cccc(-c2nc(CS(=O)CC(=O)NC3CCCC(C)C3C)c(C)o2)c1 (stereo unspecified),i,i,i,i,5µM,i
Cc1ccc([C@@H]2CC(=O)[C@@H]3CN(S(=O)(=O)c4ccccc4C)[C@H](c4ccc(Cl)cc4)C[C@@H]3N2S(=O)(=O)c2ccc(C)cc2)cc1,-94,?,i,i,nt,nt
CCc1nc(SCC(=O)NNC(=O)c2ccc(OC)cc2)c2ccccc2n1,i,i,i,i,i,i
Cc1ccccc1N1C(=O)CC(Nc2ccc3c(c2)OCO3)C1=O (stereo unspecified),i,i,nt,nt,?,i
O=S(=O)(c1ccc(Br)s1)N1CCN(c2ccnc3cc(Cl)ccc23)CC1,-72,?,i,i,i,?
COc1ccc(C2=NOC(C(=O)Nc3cc(C)on3)C2)cc1 (stereo unspecified),i,i,i,i,i,i
CCOC(=O)NC1(NCC(C)C)Oc2ccccc2O1,i,i,nt,nt,22µM,?
O=C(Nc1ccc(-c2cn3ccsc3n2)cc1)c1ccc(F)c(S(=O)(=O)N2CCOCC2)c1,?,?,nt,nt,i,5.6µM
Cc1ccc(C(=O)C[n+]2cc(-c3ccc(C)cc3)n3c2CCCCC3)cc1,-102,10µM,i,i,i,?
O=S(=O)(c1cccc(NC(=S)Nc2ccc(Br)cc2Cl)c1)N1CCOCC1,i,i,nt,i,14.1µM,i
COc1cc(-c2nc3cnccn3c2Nc2ccc(C(C)C)cc2)ccc1O,-91.7!,39.8µM,?,?,i,?
c1ccc(N(c2ccccc2)c2nc(N3CCCC3)nc(-n3ccnc3)n2)cc1,-66.3,?,nt,nt,i,?
CC1(C)Nc2ccccc2C(=O)N1NS(=O)(=O)c1ccccc1,i,i,i,i,i,i
SMILES,HCMV antiviral,FMDV antiviral,VACV mCherry inh,Vaccinia Venus,Sm TGR inh,HCV inh
O=C(CNC(=S)N(Cc1ccccc1F)C1CCCCC1)NCC1CCCO1 (stereo unspecified),-61.1,i,i,?,i,i
O=C(NCC(O)c1ccccc1)Nc1cccs1 (stereo unspecified),i,i,nt,nt,i,i
O=C1CCC(C(=O)OCC(=O)Nc2cc(Cl)ccc2F)=NN1,i,i,i,i,nt,i
NC1=NC2(CCN(Cc3ccccc3)CC2)n2c(nc3ccccc32)N1,i,i,nt,nt,i,i
O=c1nc(Nc2ccccc2)sc2ccc([N+](=O)[O-])cc12,i,i,i,i,i,i
CC1(CCl)CN1S(=O)(=O)c1ccccc1 (stereo unspecified),i,i,?,i,40µM,i
CC(=O)N1CCN(C2=NC(=O)/C(=C/c3ccc(OS(=O)(=O)c4ccccc4)cc3)S2)CC1,-70,i,nt,nt,i,i
COC(=O)[C@@]12C[C@@H](CC(=O)NCCC(C)C)C(=O)N(CCc3ccc(OC)c(OC)c3)C1=CCC(C)(C)C2,i,i,i,i,nt,nt
CCN(CC)S(=O)(=O)c1ccc2oc(SCC3CN=C(c4ccc(OC)cc4)S3)nc2c1 (stereo unspecified),-67,?,nt,nt,i,11µM
CCOc1ccc(C(NC(C)=O)c2cc(Cl)c3cccnc3c2O)cc1 (stereo unspecified),nt,nt,5µM,?,nt,nt
C=CCNC(=S)Nc1sc2c(c1C(=O)OCC)CCN(C(=O)OCC)C2,i,i,nt,i,i,i
CCCC1Cc2nc(Cl)c(C#N)cc2CO1 (stereo unspecified),i,i,i,i,40µM,i
Cc1ccc2cc(C3CC(c4ccco4)=NN3S(=O)(=O)c3ccccc3)c(Cl)nc2c1 (stereo unspecified),-80,i,nt,nt,i,i
Cc1c(CNC2CCCCC2)c(C(=O)O)c(C)n1Cc1ccc(Cl)cc1,i,i,i,i,i,nt
O=C(CSc1nnc(-c2ccco2)o1)c1ccc[nH]1,i,i,i,i,28µM,?
COCc1cc(=O)[nH]c(Nc2nc(C)c3ccccc3n2)n1,-102,i,nt,nt,i,?
COC(=O)NCc1c(C)nn(-c2ccccc2)c1-n1cccc1,i,i,i,i,i,nt
COc1ccc2nc(C)cc(SCC(=O)OC(C)C)c2c1,?,i,i,i,i,i
CCOc1ccccc1NC(=O)c1ccc(-n2cncn2)nc1,i,i,nt,nt,nt,?
Cc1cccc(NC(=O)CSc2nc3ccc(N4C(=O)c5ccccc5C4=O)cc3s2)c1C,i,i,nt,nt,i,i
Cc1ccc(OCC(=O)Nc2cccc(C(=O)OCc3cc(=O)n4c(C)csc4n3)c2)cc1,i,i,i,i,i,nt
S=c1[nH]nc(-c2cc(-c3ccccc3)n[nH]2)n1/N=C/C(Br)=C/c1ccccc1,-100,?,14µM,?,?,?
CCCOc1ccc(N2C(=O)CC(NCC#N)C2=O)cc1 (stereo unspecified),i,i,i,i,i,i
CC(C)(C)OC(=O)NCCCCCNC(=O)c1[nH]cnc1C(=O)Nc1ccc(Cl)cc1,i,32µM,11µM,?,i,35µM
COc1ccc(S(=O)(=O)N2CCCCC2)cc1NC(=O)c1ccc(Cl)nc1,i,i,i,i,i,i
COc1ccc(N2CCN(C(=O)c3ccc(NS(=O)(=O)c4ccccc4)cc3)CC2)cc1,i,i,nt,?,i,i
COc1ccc(NC(NC(=O)c2cccnc2)C(Cl)(Cl)Cl)cc1 (stereo unspecified),-85,i,i,i,i,i
O=C(COC(=O)Cc1ccc(Cl)cc1)Nc1ccc2[nH]c(=O)[nH]c2c1,i,i,i,i,i,i
CCN(CC)S(=O)(=O)c1ccc2c(c1)N(CC(=O)NCC1CCCO1)C(=O)CO2 (stereo unspecified),i,i,nt,nt,i,i
